Compounds without any hit were thinned out: in the full panel of roughly 79,000, 15% have a hit. The source made the active and inactive calls. Rule as the data show it: active = growth inhibition above about 70%; inactive = the rest.
How the values were obtained:
[1] = NCI Yeast Anticancer Drug Screen. Data for the rad52 strain (AID 147);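 also: 0% = growth of vehicle-treated control cultures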; settings: S. cerevisiae rad52 mutant growth inhibition, stronger effect = higher value
Procedure, shortened: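 Screen used a yeast mutant impaired in DNA repair. After compound exposure, growth was measured. Values reflect inhibition compared with vehicle-treated cells.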

[2] = NCI Yeast Anticancer Drug Screen. Data for the wt1 strain (AID 149);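 also: 0% = growth of vehicle-treated wt1 cultures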; settings: S. cerevisiae wt1 strain (SPY 50644) growth inhibition, stronger effect = higher value
Procedure, shortened: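 Yeast wt1 strain exposed to compounds; growth inhibition measured relative to vehicle-treated controls.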

[3] = NCI Yeast Anticancer Drug Screen. Data for the rad50EPP+ strain (AID 151);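 also: 0% = growth of vehicle-treated control cultures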; settings: S. cerevisiae rad50 mutant strain, stronger effect = higher value
Procedure, shortened: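 Exposing the rad50EPP+ strain to each compound, growth was compared with vehicle-only cultures to give inhibition.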

[4] = NCI Yeast Anticancer Drug Screen. Data for the mgt1 strain (AID 153); settings: S. cerevisiae mgt1 mutant growth inhibition, stronger effect = higher value
Procedure, shortened: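 Genetically defined yeast (mgt1) treated with compound; inhibition of growth expressed against vehicle-treated controls.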

[5] = NCI Yeast Anticancer Drug Screen. Data for the rad50 strain (AID 155);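 also: 0% = growth of vehicle-only cultures of the same strain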; settings: S. cerevisiae rad50 strain growth inhibition, stronger effect = higher value
Procedure, shortened: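 Yeast carrying a defined DNA repair defect were exposed to test compounds, and growth was compared with vehicle-treated controls to give percent inhibition.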

[6] = NCI Yeast Anticancer Drug Screen. Data for the mec2-1 strain (AID 157); settings: S. cerevisiae mec2-1 strain, stronger effect = higher value
Procedure, shortened: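 Readout is yeast growth inhibition, normalised to vehicle-treated controls, in the mec2-1 strain exposed to compound.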

[7] = NCI Yeast Anticancer Drug Screen. Data for the sgs1 mgt1 strain (AID 161);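 also: 0% = growth of cultures given vehicle only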; settings: S. cerevisiae sgs1 mgt1 strain, stronger effect = higher value
Procedure, shortened: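 Yeast cells carrying a defined DNA-repair defect were exposed to test compounds. Growth inhibition was measured relative to vehicle-treated controls.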

[8] = NCI Yeast Anticancer Drug Screen. Data for the CLN2oe strain (AID 163);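 also: 0% = growth of vehicle-only control cultures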; settings: S. cerevisiae CLN2oe strain, stronger effect = higher value
Procedure, shortened: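 Values reflect how much compound exposure reduced yeast growth, referenced to vehicle-exposed cells. Assay organism is a strain with a defined genetic change affecting cell-cycle control.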

[9] = NCI Yeast Anticancer Drug Screen. Data for the cln2 rad14 strain (AID 165);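 also: 0% = growth equal to vehicle treated cultures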; settings: S. cerevisiae cln2 rad14 strain, stronger effect = higher value
Procedure, shortened: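 Relative to vehicle controls, growth inhibition of compound-treated cln2 rad14 yeast was recorded.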

[10] = NCI Yeast Anticancer Drug Screen. Data for the bub3 strain (AID 167); settings: S. cerevisiae bub3 mutant strain, stronger effect = higher value
Procedure, shortened: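 Compounds were applied to a genetically altered yeast strain carrying a cell-cycle control defect. Growth inhibition was scored against vehicle-treated controls.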

[11] = NCI Yeast Anticancer Drug Screen. Data for the wt2 strain (AID 169);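 also: 0% = growth of vehicle-treated yeast cultures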; settings: S. cerevisiae wt2 strain growth inhibition, stronger effect = higher value
Procedure, shortened: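 Values express reduction in yeast growth under compound treatment, referenced to vehicle-treated cells.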

[12] = NCI Yeast Anticancer Drug Screen. Data for the mlh1 strain (AID 171);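 also: 0% = growth of vehicle-treated control cultures of the same strain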; settings: S. cerevisiae mlh1 strain growth inhibition, stronger effect = higher value
Procedure, shortened: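 Steps: expose the defined-mutant yeast strain to compound; expose a parallel culture to vehicle; measure growth; express compound effect as inhibition relative to the vehicle culture.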

[13] = NCI Yeast Anticancer Drug Screen. Data for the sgs1 strain (AID 173);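 also: 0% = growth of vehicle-only control cultures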; settings: S. cerevisiae sgs1 mutant, stronger effect = higher value
Procedure, shortened: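 Treat defined-mutant yeast with compound; measure growth; calculate inhibition relative to vehicle-treated cells.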

[14] = NCI Yeast Anticancer Drug Screen. Data for the mlh1 rad18 strain (AID 175); settings: S. cerevisiae mlh1 rad18 strain growth inhibition, stronger effect = higher value
Procedure, shortened: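 Test agents were incubated with a yeast strain of defined genotype (DNA damage repair defect). Inhibition of growth was derived by comparison with vehicle-exposed cultures.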

[15] = NCI Yeast Anticancer Drug Screen. Data for the rad18 strain (AID 177); settings: S. cerevisiae rad18 mutant growth inhibition, stronger effect = higher value
Procedure, shortened: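 A genetically defined yeast mutant impaired in DNA damage repair was treated with test compounds, then its growth was measured against cultures receiving vehicle alone.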

[16] = at 5.0 µM (retest, dose inferred, filed as 0.5)
[17] = at 50.0 µM (retest, dose inferred, filed as 5.0)

Measured: growth inhibition

COC1CC(CC2CCC(C)C(C(C)C(=O)O)O2)OC2(OC(C)(C3CCC(C)(C4OC(C5OC(O)(CO)C(C)CC5C)CC4C)O3)CC2C)C1C (stereo not drawn)
inactive: [1]; at 1.2 µM 17% | [1]; at 3.7 µM -3% | [1]; at 11.0 µM 22% | [2]; at 1.2 µM -2% | [2]; at 3.7 µM -9% | [2]; at 11.0 µM 5% | [3]; at 1.2 µM -12% | [3]; at 3.7 µM 0% | [3]; at 11.0 µM -12% | [3]; at 33.0 µM 40% | [4]; at 1.2 µM 14% | [4]; at 3.7 µM -5% | [4]; at 11.0 µM 27% | [5]; at 1.2 µM 24% | [5]; at 3.7 µM 19% | [5]; [16] 36% | [5]; at 11.0 µM 34% | [6]; at 1.2 µM -2% | [6]; at 3.7 µM -7% | [6]; [16] 28% | [6]; at 11.0 µM 12% | [7]; [16] -1% | [8]; at 1.2 µM -46% | [8]; at 3.7 µM -22% | [8]; at 11.0 µM 50% | [9]; [16] 26% | [10]; at 1.2 µM -4% | [10]; at 3.7 µM -4% | [10]; [16] 3% | [10]; at 11.0 µM 25% | [11]; at 1.2 µM -46% | [11]; at 3.7 µM -46% | [11]; at 11.0 µM -18% | [11]; at 33.0 µM 60% | [12]; at 1.2 µM -3% | [12]; at 3.7 µM -15% | [12]; at 11.0 µM 0% | [13]; at 1.2 µM -36% | [13]; at 3.7 µM -22% | [13]; at 11.0 µM -12% | [14]; [16] 30% | [15]; at 1.2 µM -17% | [15]; at 3.7 µM -25% | [15]; at 11.0 µM -11%
active: [1]; at 33.0 µM 93% | [1]; at 100.0 µM 98% | [2]; at 33.0 µM 93% | [2]; at 100.0 µM 98% | [3]; at 100.0 µM 90% | [4]; at 33.0 µM 91% | [4]; at 100.0 µM 98% | [5]; at 33.0 µM 96% | [5]; [17] 95% | [5]; at 50.0 µM 84.6% | [5]; at 100.0 µM 98% | [6]; at 33.0 µM 90% | [6]; [17] 95% | [6]; at 50.0 µM 90% | [6]; at 100.0 µM 97% | [7]; [17] 91% | [7]; at 50.0 µM 89% | [8]; at 33.0 µM 93% | [8]; at 100.0 µM 96% | [9]; [17] 88% | [9]; at 50.0 µM 84% | [10]; at 33.0 µM 84% | [10]; [17] 82% | [10]; at 50.0 µM 86.3% | [10]; at 100.0 µM 97% | [11]; at 100.0 µM 91% | [12]; at 33.0 µM 83% | [12]; at 100.0 µM 97% | [13]; at 33.0 µM 88% | [13]; at 100.0 µM 97% | [14]; [17] 96% | [14]; at 50.0 µM 87.8% | [15]; at 33.0 µM 93% | [15]; at 100.0 µM 97%

From PubChem BioAssay (NCI)
